Measurements published in PubChem BioAssay (EPA / NIEHS).
Records with an inconclusive call do not appear. Calls of active or inactive are those of the source. The calls were made as follows, unless noted: active = hit-call score of the fitted dose curve at least 0.9, where 1 is the maximum; inactive = score below 0.9.

Columns and labels:
[1] = target: Retinoic acid receptor alpha (Homo sapiens) (UniProt P10276); experiment: ATG_DR5_RAR_CIS: Attagene CIS-FACTORIAL HepG2 Assay for human Retinoic Acid Receptor Alpha (RARE), DR5 submotif (AID 2282934); settings: HepG2 Attagene cis-factorial RARE DR5 reporter, mRNA; actives raise or lower the signal
Sequence of Retinoic acid receptor alpha (Homo sapiens) (P10276 whole entry, looked up): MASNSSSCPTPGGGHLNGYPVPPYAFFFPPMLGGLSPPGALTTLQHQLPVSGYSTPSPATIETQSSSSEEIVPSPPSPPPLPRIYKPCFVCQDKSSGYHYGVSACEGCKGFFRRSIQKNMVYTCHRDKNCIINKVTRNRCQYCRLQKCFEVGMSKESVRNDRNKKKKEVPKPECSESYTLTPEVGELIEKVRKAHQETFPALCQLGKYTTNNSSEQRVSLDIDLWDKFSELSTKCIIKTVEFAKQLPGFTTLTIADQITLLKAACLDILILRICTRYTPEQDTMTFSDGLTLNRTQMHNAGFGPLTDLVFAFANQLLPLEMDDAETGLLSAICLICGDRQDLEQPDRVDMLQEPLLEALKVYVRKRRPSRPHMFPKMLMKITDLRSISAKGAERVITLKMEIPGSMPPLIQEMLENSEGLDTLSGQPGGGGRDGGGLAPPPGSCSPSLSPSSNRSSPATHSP
In short: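 Read-out: DR5-driven reporter transcript measured by RT-PCR, 6-FAM primer extension, HpaI digest and capillary electrophoresis. Human HepG2 liver cells carry transiently transfected cis-element reporter constructs; dosing lasts 24 h. Gain or loss of signal fitted against DMSO baseline.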

[2] = target: Hepatocyte nuclear factor 3-beta (Homo sapiens) (UniProt Q9Y261); experiment: ATG_FoxA2_CIS: Attagene CIS-FACTORIAL HepG2 Assay for human Forkhead box A2 (FOXA2) (AID 2282942); settings: HepG2 cis-reporter transcription factor activity, 24 h; actives raise or lower the signal
Sequence of Hepatocyte nuclear factor 3-beta (Homo sapiens) (Q9Y261 whole entry, looked up): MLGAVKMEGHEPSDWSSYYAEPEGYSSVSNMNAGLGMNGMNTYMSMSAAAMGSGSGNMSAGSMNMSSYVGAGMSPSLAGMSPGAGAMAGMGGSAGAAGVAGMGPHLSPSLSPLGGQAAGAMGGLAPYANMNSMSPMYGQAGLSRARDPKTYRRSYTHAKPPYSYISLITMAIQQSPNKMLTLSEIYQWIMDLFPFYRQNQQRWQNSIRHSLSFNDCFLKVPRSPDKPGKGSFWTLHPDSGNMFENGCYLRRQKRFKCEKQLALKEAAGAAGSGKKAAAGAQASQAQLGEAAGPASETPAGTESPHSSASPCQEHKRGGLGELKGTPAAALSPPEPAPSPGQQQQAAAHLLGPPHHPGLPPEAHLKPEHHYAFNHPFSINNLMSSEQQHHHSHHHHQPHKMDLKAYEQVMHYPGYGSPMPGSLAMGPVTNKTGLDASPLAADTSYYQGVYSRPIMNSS
In short: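 Endogenous transcription factor activity was read in HepG2 cells carrying transiently transfected cis-promoter reporter units. After 24 h dosing, reporter mRNA was quantified by RT-PCR and capillary electrophoresis, and values fitted bidirectionally versus DMSO.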

[3] = ATG_FoxO_CIS: Attagene CIS-FACTORIAL HepG2 Assay for human Forkhead box O (FoxO) (AID 2282943); settings: HepG2 Attagene cis-reporter, FoxO element, mRNA; actives raise or lower the signal
In short: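 Read-out: fluorescence of 6-FAM-labelled reporter cDNA fragments resolved by capillary electrophoresis. Transiently transfected HepG2 cells were dosed for 24 h; activity fitted in both directions relative to DMSO controls.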

[4] = ATG_GRE_CIS: Attagene CIS-FACTORIAL HepG2 Assay for human Glucocorticoid Response Elements (GRE) (AID 2282947); settings: HepG2 GRE cis-reporter, Attagene multiplex mRNA; actives raise or lower the signal
In short: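 Read-out: fluorescent reporter-transcript fragments separated by capillary electrophoresis after RT-PCR. Transiently transfected HepG2 cells carrying cis-element-driven reporter units were dosed for 24 h; gain or loss of signal fitted against DMSO control.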

[5] = ATG_PBREM_CIS: Attagene CIS-FACTORIAL HepG2 Assay for human Phenobarbital-responsive Enhancer Module (PBREM) (AID 2282955); settings: HepG2 PBREM cis-reporter, Attagene multiplexed transcription; actives raise or lower the signal
In short: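 Fluorescence of labelled reporter cDNA fragments, resolved by capillary electrophoresis, gives mRNA induction in transfected HepG2 cells treated for 24 h; DMSO serves as negative control and baseline.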

[6] = ATG_RORE_CIS: Attagene CIS-FACTORIAL HepG2 Assay for human RAR-related Orphan Receptor Element (RORE) (AID 2282959); settings: HepG2 Attagene cis-factorial RORE reporter, mRNA; actives raise or lower the signal
In short: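 Cells were HepG2 carrying transfected cis-regulated reporter constructs, dosed for 24 hours. Total RNA was reverse-transcribed and reporter cDNA amplified, fluorescently labeled and sized by capillary electrophoresis. Activity was fitted bidirectionally relative to DMSO.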

[7] = ATG_SREBP_CIS: Attagene CIS-FACTORIAL HepG2 Assay for human Sterol Regulatory Element Binding (SREBP) (AID 2282962); settings: HepG2 Attagene cis-factorial SREBP reporter, mRNA; actives raise or lower the signal
In short: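 Readout: fluorescent reporter-transcript peaks resolved by capillary electrophoresis after RT-PCR. Cells were human HepG2 carrying transfected cis-promoter reporter constructs, dosed for 24 h. Gain or loss of signal was fitted against DMSO controls.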

[8] = target: Hepatocyte nuclear factor 4-alpha (Homo sapiens) (UniProt P41235); experiment: ATG_HNF4a_TRANS: Attagene TRANS-FACTORIAL HepG2 Assay for human Hepatocyte Nuclear Factor 4 alpha (HNF4a) (AID 2282982; active = hit-call score of the fitted dose curve at least 0.9, where 1 is the maximum); settings: HepG2 HNF4a transactivation reporter, mRNA readout
Sequence of Hepatocyte nuclear factor 4-alpha (Homo sapiens) (P41235 whole entry, looked up): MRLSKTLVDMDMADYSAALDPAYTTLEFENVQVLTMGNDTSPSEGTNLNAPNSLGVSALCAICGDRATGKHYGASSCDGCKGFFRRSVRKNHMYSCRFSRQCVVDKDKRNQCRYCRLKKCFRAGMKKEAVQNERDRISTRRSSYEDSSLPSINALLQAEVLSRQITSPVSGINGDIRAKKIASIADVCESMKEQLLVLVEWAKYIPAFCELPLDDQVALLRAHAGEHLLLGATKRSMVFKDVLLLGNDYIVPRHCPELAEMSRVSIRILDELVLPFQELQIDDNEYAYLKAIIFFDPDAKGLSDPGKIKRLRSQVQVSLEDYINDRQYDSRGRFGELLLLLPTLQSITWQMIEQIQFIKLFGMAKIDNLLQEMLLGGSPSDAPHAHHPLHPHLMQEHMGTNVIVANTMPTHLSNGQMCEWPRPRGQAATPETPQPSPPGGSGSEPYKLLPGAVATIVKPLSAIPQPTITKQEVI
In short: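 Transient MRTU transfection of HepG2, 24 h dosing. Readout: reporter mRNA via RT-PCR + capillary electrophoresis, fluorescence; activity fit upward relative to DMSO control.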

[9] = ATG_NFI_CIS: Attagene CIS-FACTORIAL HepG2 Assay for human Nuclear Factor I (NFI) (AID 2282989); settings: HepG2 cis-regulatory reporter, NFI response element transcription; actives raise or lower the signal
In short: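 Reporter transcripts were measured by RT-PCR with fluorescent primer extension and capillary electrophoresis 24 h post-treatment. HepG2 cells carried transiently transfected cis-regulated reporter constructs reporting endogenous factor activity; gain or loss fitted against DMSO baseline.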

[10] = TOX21_p53_BLA_p2_viability: Viability Assessment in the Tox21 HCT-116 p53 Agonism Beta-lactamase Assay, Phase 2 (AID 2283591; active = hit-call score of the fitted dose curve at least 0.9, where 1 is the maximum;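 also: compound exposure lasted 16 h at 37 °C; actives lower the ATP signal meaning cytotoxicity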)
In short: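 HCT116 p53-bla cells, 4000/well, dosed after 5 h plating (217-fold dilution of DMSO stocks) and incubated 16 h at 37C. Viability taken as cellular ATP by CellTiter-Glo luminescence after 30 min RT; signal loss marks cytotoxicity.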

[11] = target: Cellular tumor antigen p53 (Homo sapiens) (UniProt P04637); experiment: TOX21_p53_BLA_p2_ratio: Tox21 HCT-116 p53 Agonism Beta-lactamase Assay, Ratio, Phase 2 (AID 2283592; active = hit-call score of the fitted dose curve at least 0.9, where 1 is the maximum)
Sequence of Cellular tumor antigen p53 (Homo sapiens) (P04637 whole entry, looked up): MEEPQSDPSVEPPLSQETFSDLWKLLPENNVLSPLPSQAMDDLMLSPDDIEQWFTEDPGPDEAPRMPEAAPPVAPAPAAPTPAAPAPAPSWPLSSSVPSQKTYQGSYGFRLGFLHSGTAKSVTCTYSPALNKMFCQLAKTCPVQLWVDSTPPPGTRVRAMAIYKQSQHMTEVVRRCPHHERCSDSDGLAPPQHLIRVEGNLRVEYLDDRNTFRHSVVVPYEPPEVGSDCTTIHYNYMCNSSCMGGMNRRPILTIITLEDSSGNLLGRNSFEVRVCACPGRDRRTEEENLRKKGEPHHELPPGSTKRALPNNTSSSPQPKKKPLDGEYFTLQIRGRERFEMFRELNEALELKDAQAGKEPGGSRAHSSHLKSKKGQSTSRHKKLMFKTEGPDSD
In short: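 DMSO-normalized, positive-direction endpoint derived from the 460 nm/530 nm FRET ratio in HCT116 p53 beta-lactamase reporter cells exposed 16 h at 37C and loaded with CCF4-AM for 2 h.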

[12] = TOX21_p53_BLA_p3_viability: Viability Assessment in the Tox21 HCT-116 p53 Agonism Beta-lactamase Assay, Phase 3 (AID 2283593; active = hit-call score of the fitted dose curve at least 0.9, where 1 is the maximum;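 also: cells exposed to compound for 16 h before reading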)
In short: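 HCT116 cells, 4000/well, dosed 5 h after plating by pin transfer (217-fold dilution from DMSO stock) and incubated 16 h at 37C, 5% CO2. Viability read as ATP luminescence with CellTiter-Glo after 30 min at room temperature.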

[13] = target: Cellular tumor antigen p53 (Homo sapiens) (UniProt P04637); experiment: TOX21_p53_BLA_p3_ratio: Tox21 HCT-116 p53 Agonism Beta-lactamase Assay, Ratio, Phase 3 (AID 2283596; active = hit-call score of the fitted dose curve at least 0.9, where 1 is the maximum)
In short: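 Cells were seeded at 4000/well, rested 5 h at 37C, then dosed with DMSO compound solutions (217-fold dilution) for 16 h. CCF4-AM substrate was loaded for 2 h at room temperature, and the 460/530 nm emission ratio was fitted for gain of signal versus DMSO.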

[14] = target: Cellular tumor antigen p53 (Homo sapiens) (UniProt P04637); experiment: TOX21_p53_BLA_p5_ratio: Tox21 HCT-116 p53 Agonism Beta-lactamase Assay, Ratio, Phase 5 (AID 2283599; active = hit-call score of the fitted dose curve at least 0.9, where 1 is the maximum)
In short: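 HCT-116 p53-bla cells (4000/well) plated 5 h, dosed with compound (217-fold DMSO dilution) for 16 h at 37 C; CCF4-AM substrate 2 h at room temperature. Activity is the 460/530 nm emission ratio (405 nm excitation), fitted in gain-of-signal direction versus DMSO.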

[15] = TOX21_p53_BLA_p5_viability: Viability Assessment in the Tox21 HCT-116 p53 Agonism Beta-lactamase Assay, Phase 5 (AID 2283600; active = hit-call score of the fitted dose curve at least 0.9, where 1 is the maximum)
In short: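 Here cell health was gauged by ATP levels in wells holding 4000 cells, each treated 16 h with DMSO-delivered compounds at 217-fold dilution; reduced luminescence marked toxicity.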

[16] = target: Cellular tumor antigen p53 (Homo sapiens) (UniProt P04637); experiment: TOX21_p53_BLA_p4_ratio: Tox21 HCT-116 p53 Agonism Beta-lactamase Assay, Ratio, Phase 4 (AID 2283601; active = hit-call score of the fitted dose curve at least 0.9, where 1 is the maximum)
In short: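 HCT-116 p53 beta-lactamase reporter cells (4000/well) preincubated 5 h, then compound (217-fold dilution of DMSO stock) for 16 h at 37C. CCF4-AM substrate added 2 h at room temperature; 460/530 nm emission ratio fitted upward versus DMSO.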

[17] = ATG_M_32_TRANS: Attagene TRANS-FACTORIAL HepG2 Assay for M32 Transcription Factor (Internal Marker) (AID 2282984; active = hit-call score of the fitted dose curve at least 0.9, where 1 is the maximum;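 also: transcript level of a background control reporter unit measured by RT-PCR and capillary electrophoresis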); settings: HepG2 Attagene TRANS M32 internal marker reporter
In short: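 Read-out: fluorescent reporter cDNA fragments resolved by capillary electrophoresis after RT-PCR of total RNA. Transfected HepG2 cells were exposed to chemical for 24 h. Activity scored in the positive direction relative to DMSO.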

[18] = target: human Retinoid X Receptor beta (RXRb), RXRB (gene 6257) (UniProt P28702); experiment: ATG_RXRb_TRANS: Attagene TRANS-FACTORIAL HepG2 Assay for human Retinoid X Receptor beta (RXRb) (AID 2283013; active = hit-call score of the fitted dose curve at least 0.9, where 1 is the maximum)
Sequence of human Retinoid X Receptor beta (RXRb), RXRB (gene 6257) (P28702 whole entry, looked up, the tested form may be a part): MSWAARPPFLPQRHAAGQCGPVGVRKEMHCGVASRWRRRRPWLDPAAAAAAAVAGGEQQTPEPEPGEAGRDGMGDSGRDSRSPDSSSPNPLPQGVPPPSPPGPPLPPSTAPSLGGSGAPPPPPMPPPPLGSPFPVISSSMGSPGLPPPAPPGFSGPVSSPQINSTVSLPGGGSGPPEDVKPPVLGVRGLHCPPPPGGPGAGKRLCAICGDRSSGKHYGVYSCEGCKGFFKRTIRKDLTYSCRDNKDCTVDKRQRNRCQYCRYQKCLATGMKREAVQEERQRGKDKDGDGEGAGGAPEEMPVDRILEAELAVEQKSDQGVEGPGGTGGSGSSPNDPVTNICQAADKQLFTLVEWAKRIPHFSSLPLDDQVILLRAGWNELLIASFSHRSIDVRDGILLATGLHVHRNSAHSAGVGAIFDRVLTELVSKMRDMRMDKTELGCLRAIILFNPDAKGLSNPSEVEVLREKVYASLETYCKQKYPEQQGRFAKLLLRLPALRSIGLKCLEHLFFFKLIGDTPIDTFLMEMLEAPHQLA
In short: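 After a 24 h incubation with test chemical, transfected HepG2 cells carrying NR-Gal4 fusions and GAL4-UAS reporter transcription units yield RNA whose reporter cDNA is FAM-labelled, HpaI-cut and sized by capillary electrophoresis; increases over DMSO are scored.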

[19] = ATG_NF_kB_CIS: Attagene CIS-FACTORIAL HepG2 Assay for human Nuclear Factor Kappa B (NF-kB) (AID 2282991); settings: HepG2 Attagene cis-factorial NF-kB reporter mRNA; actives raise or lower the signal
In short: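 Endogenous transcription factor activity in HepG2 was captured via cis-regulated reporter constructs; after 24 h dosing, reporter mRNA was reverse-transcribed, amplified, fluorescently labelled and sized by capillary electrophoresis, with activity fitted bidirectionally relative to DMSO.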

[20] = target: human Peroxisome Proliferator-activated Receptor alpha (PPARa), PPARA (gene 5465) (UniProt Q07869); experiment: ATG_PPARa_TRANS: Attagene TRANS-FACTORIAL HepG2 Assay for human Peroxisome Proliferator-activated Receptor alpha (PPARa) (AID 2283001; active = hit-call score of the fitted dose curve at least 0.9, where 1 is the maximum)
Sequence of human Peroxisome Proliferator-activated Receptor alpha (PPARa), PPARA (gene 5465) (Q07869 whole entry, looked up, the tested form may be a part): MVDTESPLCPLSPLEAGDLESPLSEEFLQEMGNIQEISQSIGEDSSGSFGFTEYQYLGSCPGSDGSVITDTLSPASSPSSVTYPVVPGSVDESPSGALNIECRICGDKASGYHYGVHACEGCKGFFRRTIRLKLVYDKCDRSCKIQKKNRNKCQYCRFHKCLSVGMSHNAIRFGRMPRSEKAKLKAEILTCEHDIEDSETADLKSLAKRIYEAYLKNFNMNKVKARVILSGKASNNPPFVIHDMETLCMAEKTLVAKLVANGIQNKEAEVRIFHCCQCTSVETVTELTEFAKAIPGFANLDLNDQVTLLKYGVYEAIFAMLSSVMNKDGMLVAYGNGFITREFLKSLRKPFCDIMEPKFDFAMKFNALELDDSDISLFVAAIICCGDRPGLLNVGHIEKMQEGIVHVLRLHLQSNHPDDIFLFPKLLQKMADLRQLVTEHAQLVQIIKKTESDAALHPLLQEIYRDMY
In short: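 Transient HepG2 transfection, GAL4-UAS reporters, NR-Gal4 chimeras; 24 h compound exposure. Readout: reporter transcripts by RT-PCR, 6-FAM primer extension, HpaI digest, capillary electrophoresis. Positive direction vs DMSO baseline.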

Measured: outcome

O=C1NC(=O)C2CC=CCC12 (stereo unspecified)
not listed: [17] | [18] | [19] | [20]
inactive: all other assays above

Brc1ccc(Oc2ccc(Br)cc2)cc1
not listed: [7] | [8] | [19] | [20]
inactive: all other assays above

C=C1CC[C@H]2C[C@@H]1C2(C)C
inactive: [1] | [8] | [9] | [19]

O=C(OCc1ccccc1)c1ccccc1
not listed: [10] | [11] | [12] | [13] | [14] | [15] | [16]
inactive: all other assays above

Cc1ccccc1S(N)(=O)=O
not listed: [8] | [16] | [20]
inactive: all other assays above
